Screening data deposited in PubChem by several laboratories.
Compounds with a hit are over-represented: about 4% of the library has one in this group of screens.
UGM FP inh: Mtb UDP-galactopyranose mutase inhibition; 0.06% of 320,000 active; AID 504406; inhibition, % at 10 µM; P9WIQ1; purified UGM, fluorescence polarization probe displacement; in the data active = inhibition above about 10%, passing the limit was not always enough
Rv3671c protease: Rv3671c (M. tuberculosis) protease inhibition | AID 2606 | inhibition, % at 5.96 µM | 0.048% of 320,000 active; in the data active = inhibition above about 38%;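 note: extracellular domain of Rv3671c used as enzyme; 0% = enzyme with DMSO and 100% = no enzyme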
RecA splice inh: inhibitors of M. tuberculosis RecA intein splicing. P9WHJ3. cell-free RecA intein splicing, fluorescence. inhibition, % (concentration not given with the values). 0.75% of 290,000 active. AID 2221; in the data active = inhibition above about 30%;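 note: 0% = vehicle wells and 100% = reference inhibitor control wells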
Target sequence (P9WHJ3 whole entry, looked up, canonical isoform): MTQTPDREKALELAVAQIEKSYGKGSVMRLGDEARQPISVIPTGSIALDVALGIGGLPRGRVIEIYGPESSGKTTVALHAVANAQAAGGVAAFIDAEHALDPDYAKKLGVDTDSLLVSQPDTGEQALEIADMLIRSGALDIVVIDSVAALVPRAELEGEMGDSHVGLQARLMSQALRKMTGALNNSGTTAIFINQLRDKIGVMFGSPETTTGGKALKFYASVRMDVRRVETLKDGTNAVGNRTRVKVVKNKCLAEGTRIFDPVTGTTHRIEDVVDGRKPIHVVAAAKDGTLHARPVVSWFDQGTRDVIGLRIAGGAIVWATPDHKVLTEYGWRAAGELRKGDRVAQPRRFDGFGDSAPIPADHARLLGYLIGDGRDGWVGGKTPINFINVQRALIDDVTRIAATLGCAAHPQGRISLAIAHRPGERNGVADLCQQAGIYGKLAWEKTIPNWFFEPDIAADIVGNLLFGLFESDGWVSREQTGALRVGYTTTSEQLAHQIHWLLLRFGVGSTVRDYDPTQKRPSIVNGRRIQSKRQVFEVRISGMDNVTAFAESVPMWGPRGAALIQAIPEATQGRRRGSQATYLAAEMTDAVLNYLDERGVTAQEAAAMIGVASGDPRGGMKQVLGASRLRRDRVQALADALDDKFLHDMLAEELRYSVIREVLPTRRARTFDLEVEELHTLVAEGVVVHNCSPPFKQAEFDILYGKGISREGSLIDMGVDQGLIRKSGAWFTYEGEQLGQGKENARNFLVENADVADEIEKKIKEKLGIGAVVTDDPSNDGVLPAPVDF
GDH-TPI counter-1: counter-screen for M. tuberculosis FBA inhibitors: GDH-TPI coupled enzymes; GDH-TPI coupled enzyme counterscreen, NADH absorbance; inhibition, % at 4.8 µM; 1.2% of 360,000 active; in the data active = inhibition above about 30%;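 note: 0% = DMSO wells and 100% = wells lacking the enzyme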
Mtb FBA inh: inhibits M. tuberculosis FBA enzyme | AID 588726 | purified M. tuberculosis FBA, fluorescence read-out | 2.3% of 360,000 active | inhibition, % at 1 µM;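 note: 0% = vehicle and 100% = reference inhibitor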
Mtb bLac sens: beta-lactam sensitization of Mtb H37Rv; 0.27% of 330,000 active; M. tuberculosis H37Rv growth with meropenem, percent inhibition; AID 434955; inhibition, % at 25 µM; call rule not given here;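 note: growth measured after seven days incubation then overnight dye step; 0% = bacteria only wells and 100% = bacteria with antibiotic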
Mtb FBA inh conf: confirmation of M. tuberculosis fructose-bisphosphate aldolase inhibitors | shares compounds with Mtb FBA inh | purified M. tuberculosis FBA, fluorescence read-out | inhibition, % at 1 µM | 78% of 5,600 active | AID 651616;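 note: 0% = vehicle wells and 100% = reference inhibitor wells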
GDH-TPI counter-2: counter-screen for M. tuberculosis FBA inhibitors: GDH-TPI coupled enzyme inhibition; GDH-TPI coupled enzyme counterscreen, fluorescence; inhibition, % at 1 µM; 81% of 5,600 active; AID 652141; shares compounds with Mtb FBA inh; in the data active = inhibition above about 10%
GDH-TPI dose: GDH-TPI dose response counter-screen for Mtb FBA | 79% of 170 active | GDH-TPI coupled enzyme assay, fluorescence, artifact counterscreen | IC50, µM | shares compounds with Mtb FBA inh; call rule not given here
Active calls of the source: *; u = inconclusive; x = not tested or not shown; + = active, no number. Cut-off read from the data, not from the text of the source, unless noted: active = inhibition above about 27%; inactive = the rest.

SMILES | UGM FP inh | Rv3671c protease | RecA splice inh | GDH-TPI counter-1 | Mtb FBA inh | Mtb bLac sens | Mtb FBA inh conf | GDH-TPI counter-2 | others
Cc1cc2c(cc1C)N(C(=O)CSC1=NCCS1)C(C)(C)c1ssc(=S)c1-2 | 0 | 4 | 13 | 6 | -12 | u | x | x
CCN(CC)CCN(Cc1cc2cc3c(cc2[nH]c1=O)OCO3)C(=S)NCCOC | 2 | 0 | 0 | 26 | 34* | 3 | 32* | 32*
CCCNC(=O)C(=O)NCC1CCCN1CC (configuration not stated) | 0 | 9 | 1 | -3 | 29* | -3 | 18 | 13*
COc1ccc(S(=O)(=O)Nc2c(C(=O)O)[nH]c3ccc(OC)cc23)cc1 | 2 | -4 | -3 | 3 | 27* | -7 | + | +
C(=Cc1cccnc1)c1ccncc1 | x | x | x | 1 | -2 | x | x | x
COc1ccc2nc(Nc3sc4c(c3C(N)=O)CCCC4)sc2c1 | 1 | 8 | x | 5 | 0 | 86 | x | x
Cc1[nH]n(-c2ccccc2)c(=O)c1/C=N/O | 0 | -13 | 8 | 8 | -2 | 11 | x | x
COc1ccc(-c2cnc(C(N)=O)c(=O)[nH]2)cc1 | x | x | x | 14 | 65* | x | 71* | 60*
CC(=O)Nc1cccc(-c2cn3ccccc3n2)c1 | 1 | -6 | -1 | 8 | 43* | 1 | 40* | 41*
O=C(Nc1ccccc1)Nc1nnc(/C=C/c2ccccc2Cl)s1 | 1 | -4 | -1 | 3 | 4 | -11 | x | x
CCCCN1CC(Br)C(=O)NC1=O (configuration not stated) | x | x | x | -4 | -3 | x | x | x
O=C(c1ccco1)N1CCN(C(=O)c2ccccc2NS(=O)(=O)c2ccc(F)cc2)CC1 | -2 | -1 | 1 | 6 | 1 | -9 | x | x
COc1cc2[nH]c(=O)c(C(=O)NCCCN3CCOCC3)c(O)c2cc1OC | 0 | 3 | -6 | 14 | 39* | 0 | 29* | 18*
O=C(NC(c1ccc(Cl)cc1)c1cnccn1)C1CCN(CCCOc2ccccc2)CC1 (configuration not stated) | x | x | x | 3 | 0 | x | x | x
C=CCNC(=S)N/N=C/c1ccc(-c2cc(Cl)ccc2Cl)o1 | 2 | -11 | -20 | 27 | -4 | 1 | x | x
Cc1cc(OCC(=O)NCCCn2ccnc2)c2c(C)c(C)c(=O)oc2c1 | 1 | -7 | -5 | 4 | 76* | -4 | 38* | 29*
O=C(Nc1cccc(-c2ccc(N3CCOCC3)nn2)c1)c1cccc(Cl)c1 | x | x | x | 6 | 3 | x | x | x
COc1cc(C(=O)Nc2ccc3c(c2)OCO3)c([N+](=O)[O-])cc1OC | 4 | 1 | 3 | 14 | 4 | -2 | x | x
Cc1ccccc1CC1(CO)CCCN(C(=O)CCCN2CCCCC2=O)C1 (configuration not stated) | 4 | 0 | 2 | 3 | 29* | -7 | 24 | 23*
Cc1c(/C=N/NC(=O)c2ccccc2O)c2ccccn2c1C(=O)c1ccc(F)cc1 | x | 6 | -23 | 15 | 5 | 8 | x | x
CCN1CCN(CCCNC(=O)c2ccc3c(c2)N(Cc2ccc(C)cc2)CCS3)CC1 | -2 | 5 | -10 | 9 | 76* | -1 | 131* | 102*
CCOC(=O)C1CCN(C(=O)c2cnn3c(C)cc(C)nc23)CC1 | 1 | -10 | 0 | 10 | 35* | -4 | 76* | 55*
O=C1Nc2ccccc2C12Nc1ccccc1-c1nc3ccccc3n12 (configuration not stated) | 0 | 0 | 10 | 7 | 4 | 10 | x | x
CCc1ccc(NC(=O)CSc2nnnn2-c2cccnc2)cc1 | -2 | -12 | -1 | 8 | -2 | 4 | x | x
COc1ccc(N2CCN(c3oc(-c4ccc(OC)c(OC)c4)nc3C#N)CC2)cc1 | 0 | -3 | 1 | -9 | -1 | -11 | x | x
SMILES | UGM FP inh | Rv3671c protease | RecA splice inh | GDH-TPI counter-1 | Mtb FBA inh | Mtb bLac sens | Mtb FBA inh conf | GDH-TPI counter-2 | others
CC1CN(CC(O)COC2CCC(C(C)(C)C)CC2)CC(C)O1 (configuration not stated) | 1 | 3 | x | -2 | 3 | 1 | x | x
CCOc1cc(/C=C2\N=C(C)OC2=O)cc(Br)c1OCCc1ccccc1 | -2 | 2 | 2 | -2 | -2 | 3 | x | x
CC(=O)c1ccc(NC(=O)CN2C(=O)/C(=C/C=C/c3ccccc3)SC2=S)cc1 | 1 | -48 | 0 | 13 | -4 | 35 | x | x
CC(=O)Nc1ccc(CN2CCC(n3nccc3NC(=O)CCc3ccccc3)CC2)cc1 | -2 | -8 | 1 | -4 | -2 | 1 | x | x
CCOc1ccccc1N(C(=O)c1snc(C(N)=O)c1N)C(CC)C(=O)NC1CCCC1 (configuration not stated) | -5 | 2 | -1 | 17 | -2 | 3 | x | x
Cc1c(-c2cc(C(=O)O)c3ccccc3n2)cnn1C | -3 | 5 | -1 | 5 | 97* | 0 | 136* | 113*
O=C(NCCN1CCN(C(=O)C(c2ccccc2)c2ccccc2)CC1)C(=O)Nc1ccccc1 | -1 | 5 | -2 | -6 | 6 | -5 | x | x
CCc1cccc(NC(=O)Cn2cccc2)c1 | -1 | 1 | -1 | -2 | -2 | 33 | x | x
COc1ccc2nc(N(Cc3ccccc3)C(=O)CCNC(C)=O)sc2c1 | -1 | -7 | 5 | -5 | 1 | -3 | x | x
CC(C)N1CCN(C2CSCCSC2)CC1CCO (configuration not stated) | -3 | -1 | 2 | 12 | 52* | 4 | + | +
CCN1CCN(C(=O)c2cn(CCOC)c(=O)c3c2c2ccccc2n3C)CC1 | -3 | 9 | 1 | 20 | 48* | -5 | 171* | 129*
Cc1ccc(-n2c3nc(=O)n(C)c(=O)c-3cc3ccccc32)cc1 | 1 | 9 | -93 | 13 | 27* | -10 | 93* | 87*
Cc1ccc(NC(=O)NC2C(NC(=O)Nc3ccc(C)cc3)N(C)C(=O)N2C)cc1 (configuration not stated) | -1 | 2 | -4 | 1 | -1 | -15 | x | x
COc1ccc(-c2ccc(C(=O)NCCN(C)C)c3occc23)c(C)c1 | x | x | x | 6 | 33* | x | 33* | 25*
